PLK1 PBD inh: qHTS for Inhibitors of PLK1-PDB (polo-like kinase 1 - polo-box domain): Primary Screen | Serine/threonine-protein kinase PLK1 (Homo sapiens), P53350 | Plk1 PBD binding of FITC phosphopeptide, fluorescence polarization | 2.8% of 360,000 active | AID 720504, 2013 | Potency, µM, for inactives: max response, negative = inhibition, hits mostly inhibitors; note: series mostly up to about 57 µM; nearly all actives have a fitted effect of over 65% in size
TDP1 inh: qHTS Assay for Inhibitors of Tyrosyl-DNA Phosphodiesterase (TDP1); AID 485290, 2010; Potency, µM (series often up to 130 µM), for the others: top-dose activity change, negative = inhibition, actives largely listed as inhibitors; recombinant TDP1, AlphaScreen DNA substrate cleavage; 0.28% of 350,000 active; note: nearly all actives have a fitted effect of over 40% in size
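Tdp1 1 nM final; 15 min RT w/ cpd; substrate 15 nM, 5 min; beads 10 ug/ml, 10 min; AlphaScreen read. Neg ctrl: no enzyme.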
DT40 TDP1 no CPT: qHTS for Inhibitors of human tyrosyl-DNA phosphodiesterase 1 (TDP1): qHTS in cells in absence of CPT; DT40 Tdp1-/- hTDP1 cells, no CPT, ATP luminescence, 48 h; Potency, µM (series often up to 46.2 µM), for the others: at the top dose activity change, negative = growth inhibition, most hits filed as inhibitors; 15% of 420,000 active; note: nearly all actives have a fitted effect of over 55% in size
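Chicken DT40 Tdp1-/- cells complemented with human TDP1, screened without camptothecin (DMSO vehicle only), 400 cells/well. Compounds pin-transferred, cells incubated at 37 °C for at least 48 hr. Growth read as ATP-dependent luminescence (CellTiter-Glo, 30 min at RT).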
VDR inh: Inhibitors of the vitamin D receptor (VDR): qHTS; AID 504847, 2011; Vitamin D3 receptor (Homo sapiens), P11473; Potency, µM, without a hit: max response, negative = inhibition, usual class: inhibitors; 0.93% of 400,000 active; VDR-SRC2-3 peptide fluorescence polarization, 2 h
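After 23 nl compound addition and a short centrifugation, plates sat for 2 hours at ambient temperature; polarization of fluorescence then indicated loss of VDR binding to peptide SRC2-3.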
DT40 TDP1 CPT: qHTS for Inhibitors of human tyrosyl-DNA phosphodiesterase 1 (TDP1): qHTS in cells in presence of CPT; chicken DT40 Tdp1-/-;hTDP1 cells + 20 nM CPT, ATP luminescence, 48 h; 12% of 420,000 active; Potency, µM (highest dose often 46.2 µM), for the others: at the highest dose activity change, negative = growth inhibition, hits mostly inhibitors; note: nearly all actives have a fitted effect of over 55% in size
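Cell growth measured by CellTiter-Glo luminescence after a minimum 48 h, 37 C compound exposure with 20 nM CPT in Tdp1-knockout DT40 cells stably expressing hTDP1, seeded 400/well; qHTS titration format.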
GCN5L2 inh: qHTS Assay for Inhibitors of GCN5L2 | Potency, µM (doses to about 58.9 µM), inactives show top-dose activity change, negative = inhibition, actives largely listed as inhibitors | GCN5L2 HAT assay, ThioGlo1 CoA-SH fluorescence | Histone acetyltransferase KAT2A (Homo sapiens), Q92830 | 0.21% of 390,000 active
Target sequence (Q92830 whole entry, looked up): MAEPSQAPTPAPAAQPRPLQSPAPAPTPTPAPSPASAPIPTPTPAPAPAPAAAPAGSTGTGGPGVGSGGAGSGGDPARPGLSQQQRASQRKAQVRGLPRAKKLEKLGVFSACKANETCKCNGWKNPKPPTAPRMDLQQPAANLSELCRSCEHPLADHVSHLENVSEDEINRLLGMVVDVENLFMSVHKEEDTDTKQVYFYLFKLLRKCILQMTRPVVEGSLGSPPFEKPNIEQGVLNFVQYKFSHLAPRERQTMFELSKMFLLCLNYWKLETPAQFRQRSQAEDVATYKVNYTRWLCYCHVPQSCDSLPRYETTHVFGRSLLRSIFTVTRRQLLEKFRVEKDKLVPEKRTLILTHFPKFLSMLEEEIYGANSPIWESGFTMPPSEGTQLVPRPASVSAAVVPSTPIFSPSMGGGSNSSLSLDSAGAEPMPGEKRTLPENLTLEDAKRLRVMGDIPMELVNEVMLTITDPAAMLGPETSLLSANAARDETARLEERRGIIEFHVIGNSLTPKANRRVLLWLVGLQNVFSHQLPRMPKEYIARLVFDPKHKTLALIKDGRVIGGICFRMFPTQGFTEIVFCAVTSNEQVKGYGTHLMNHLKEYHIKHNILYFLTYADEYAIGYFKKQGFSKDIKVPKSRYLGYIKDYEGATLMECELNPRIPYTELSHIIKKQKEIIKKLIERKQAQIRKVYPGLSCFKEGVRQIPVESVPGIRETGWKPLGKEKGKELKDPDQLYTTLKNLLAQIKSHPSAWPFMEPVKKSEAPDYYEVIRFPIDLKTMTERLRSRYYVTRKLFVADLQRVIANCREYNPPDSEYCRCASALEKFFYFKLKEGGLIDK
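ThioGlo1-coupled HAT assay: 20nM GCN5L2, 70uM acetyl-CoA, 75uM H3(1-25) peptide, pH 7.5. Fluorescence read at 340/540nm at start and after 20 min at room temperature.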
An asterisk follows results filed as active; ? = inconclusive; / = no result given; [ ] = dose if it differs, or a comment. Most compounds without a hit are left out; they make up all but 18% or so of the library. Calls come from the whole dose curve; as a rule, active = well fitted curve in the direction sought with a large enough effect; inconclusive = small, poorly fitted or top-dose-only effect, or another doubt; inactive = no such curve, though single readings can be large; an effect the other way counts as inactive or inconclusive. % is set by controls: 0 for no effect and ±100 for the full control effect; potency is the fitted concentration of half-maximal effect.

SMILES	PLK1 PBD inh	TDP1 inh	DT40 TDP1 no CPT	VDR inh	DT40 TDP1 CPT	GCN5L2 inh
O=S(=O)(NCc1ccccc1)c1ccc(NC(=S)NCc2ccco2)cc1	-19.7%	/	11.6µM*	-19.8%	?	-11.9%
COc1ccccc1NS(=O)(=O)c1cccc(C(=O)NCC(c2cccs2)N2CCOCC2)c1 (centres undefined)	-4.3%	1.4%	?	0.8%	-5.4%	1.1%
COc1ccc2[nH]c(O)c(N=NC(=O)c3ccc(NS(=O)(=O)c4cccs4)cc3)c2c1	-6.5%	-6.4%	7.2%	9.6%	-10.7%	-3.9%
CCn1c(-c2csc3c2CCCC3)n[nH]c1=S	-1.2%	-4.2%	23.1µM*	2.3%	29.1µM*	-0.1%
CCCCNc1nc(N)nc(-c2cc(Cl)ccc2O)n1	-1.6%	2.6%	16.4µM*	9.2%	18.4µM*	-13.9%
CN(CC(=O)Nc1ncn[nH]1)S(=O)(=O)c1cc(Cl)ccc1Cl	-2.6%	3.2%	2.9%	-0.3%	12.0%	-3.0%
CCc1nc2c(OCc3ccc(C(=O)N(C)C)cc3)cccn2c1N(C=O)Cc1ccccc1	-1.3%	/	-16.5%	/	?	/
COc1ccc(N2CCN(C(=O)c3c(-c4c(F)cccc4Cl)noc3C)CC2)cc1	0.7%	1.2%	-18.4%	-11.5%	-17.7%	?
COc1ccc(N(CC(=O)Nc2ccc(S(=O)(=O)N3CCOCC3)cc2)S(=O)(=O)c2ccccc2)cc1	-2.9%	4.7%	18.4µM*	5.2%	16.4µM*	-1.1%
COc1ccccc1NC(=S)NC1CCCC1	2.0%	/	47.9%	4.8%	4.6%	/
Cc1cccc(-n2ccnc2SCC(=O)Nc2ccc3c(c2)OCCO3)c1	-4.7%	5.3%	?	7.0%	?	2.3%
COc1ccc(C(=O)NCCSc2c[nH]c3ccccc23)cc1OC	/	5.9%	20.6µM*	-2.7%	?	-9.3%
Cc1ccc2nc(SCC(=O)Nc3cc(C)on3)nc(=O)n2c1	-3.7%	0.1%	1.3%	-5.0%	3.1%	-16.9%
O=C1N=C(N2CCN(c3ccccc3)CC2)S/C1=C/c1cccs1	-0.1%	3.0%	?	0.4%	-20.1%	-3.1%
CCN1CCN(c2c(Cl)cccc2NC(=O)c2cc3ccccc3o2)CC1	-10.1%	/	18.4µM*	7.7%	?	/
O/N=C1\CCC\C1=C/c1ccco1	-3.0%	-5.8%	-1.3%	0.1%	6.6%	-6.0%
O=c1[nH]c2c(cnn2-c2ccc(Cl)cc2)c(=O)n1-c1cccc(Cl)c1	-11.3%	5.1%	29.1µM*	18.6%	?	-6.6%
C=CC[C@H](CC(=O)NCCO)C(=O)N[C@H](COC(=O)[C@@H](CC=C)Cc1ccc(F)cc1)C(C)(C)C	-10.3%	2.2%	18.4µM*	-5.1%	?	-0.3%
COc1ccc(C(=O)C[n+]2cccc(Br)c2)cc1	-14.1%	2.4%	-15.4%	-10.0%	-16.5%	-4.1%
OC(c1cccnc1)c1nc(-c2cccc(F)c2)cs1 (centres undefined)	1.9%	/	?	/	?	/
O=C(Nc1ccccc1C(=O)Nc1ccccc1C(=O)O)c1ccccc1	?	/	11.6µM*	-13.0%	?	1.5%
CCCC1(CCC)NC(=O)N(CC(=O)Nc2ccc3c(c2)OCCO3)C1=O	-8.4%	1.3%	-3.2%	-9.5%	-2.2%	-1.9%
CSc1ccc2c(c1)C(N1CCN(C)CC1)Cc1ccc(F)cc1S2 (centres undefined)	2.6%	/	16.4µM*	-20.1%	?	/
Cc1cc(C)c(NC(=O)c2cn3c4c(c(N5CCN(C)CC5)c(F)cc4c2=O)OCC3C)c(C)c1 (centres undefined)	-3.9%	2.7%	?	-24.2%	18.4µM*	-2.6%
COc1ccccc1N1CCN(CC(=O)Nc2c(C)n(C)n(-c3ccccc3)c2=O)CC1	-8.4%	-6.3%	-15.4%	-21.9%	-8.9%	-2.3%
SMILES	PLK1 PBD inh	TDP1 inh	DT40 TDP1 no CPT	VDR inh	DT40 TDP1 CPT	GCN5L2 inh
Cc1cccc(CNC(=O)c2ccc3c(c2)N(C)C(=O)C2CCCCN32)c1 (centres undefined)	/	1.8%	?	-5.3%	13µM*	1.0%
CCOc1ccc(S(=O)(=O)N2CCN(C(=O)CCOc3ccccc3C)CC2)cc1	1.9%	-1.9%	18.4µM*	-8.4%	?	0.1%
Cc1ccc(N2C(=O)CC(Sc3nccc(C)n3)C2=O)cc1 (centres undefined)	-4.2%	-8.6%	?	3.7%	?	-7.1%
O=C(OCC(=O)N1CCc2ccccc21)[C@@H]1CC(O)CN1S(=O)(=O)c1ccc(Cl)cc1 (some centres undefined)	2.8%	-0.4%	?	6.9%	?	-2.4%
COc1ccc([C@@H]2[C@@H]3C(=O)N(C(C)(C)C)C(=O)[C@@H]3[C@]3(Cc4ccccc4)C(=O)N(c4ccc(Br)cc4)C(=O)N23)cc1	0.1%	/	23.1µM*	-6.2%	23.1µM*	-0.7%
CCCCC[C@H](O)CC[C@H]1[C@H](O)CC(=O)[C@@H]1CCCCCCC(=O)O	/	8.5%	3.9%[4.12 µM]	-3.0%	3.5%[4.12 µM]	-3.0%
COc1ccc(N2CCN(C(=O)c3cccn3-c3nnc(N4CCCC4)s3)CC2)cc1	/	0.0%	?	1.9%	?	33.1%
CN1c2ccccc2C(C)(C)C12CC(c1ccc(S(=O)(=O)N3CCCCC3)cc1)=NO2 (centres undefined)	-7.6%	-3.4%	20.6µM*	-2.8%	?	-0.2%
O=c1c2oc3ccccc3c2n(Cc2cccc(C(F)(F)F)c2)c(=O)n1Cc1ccc2c(c1)OCO2	/	2.6%	?	-5.8%	?	-5.4%
COc1ccc(NC(=O)c2c(NCc3sccc3C)sc3c2CCCC3)c(OC)c1	/	8.5%	13µM*	10.3%	20.6µM*	-1.7%
CC1=C(C(=O)Nc2ccccc2C(F)(F)F)C(c2sccc2C)NC(=S)N1 (centres undefined)	-20.8%	6.5%	16.4µM*	-10.6%	6.51µM*	-6.4%
Fc1ccc(C(CCNCc2ccccn2)c2ccc(Cl)cc2)cc1 (centres undefined)	5.4%	/	18.4µM*	-0.5%	?	-23.7%
C#C[C@]1(OC(C)=O)CCC2C3CCC4=CC(=O)CCC4C3CC[C@]21C (some centres undefined)	/	10.2%[56.1 µM]	16.4µM*	?	0.206µM*	-2.0%
CCOC(=O)Cc1csc(NS(=O)(=O)c2ccc([N+](=O)[O-])cc2)n1	-9.6%	7.2%	-9.9%	-16.6%	4.3%	1.5%

Compound activity from PubChem.
